Laboratory results published in PubChem BioAssay (Tox21).
“And” between values parts separate entries of the source, which are not always exact repeats. Identical values can stand only once. Results filed as inconclusive are left out. Some compounds were tested as several samples or in several runs, with calls that do not always agree. The source made the active and inactive calls. Unless noted, calls follow the shape of the dose curve; as a rule, active = well fitted curve in the direction sought with a large enough effect in the repeat runs; inconclusive = weak or mixed curves; inactive = no such curve, though single readings can be large; an effect the other way counts as inactive or inconclusive.

Columns and labels:
[1] = qHTS assay to identify small molecule antagonists of the androgen receptor (AR) signaling pathway using the MDA cell line in the presence of 0.5 nM R1881 - cell viability counter screen (AID 1259242); also: nearly all actives have a fitted effect of over 45% in size
Summary of the method: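 MDA-kb2 cells (human breast carcinoma, stably carrying MMTV-luciferase reporter) were exposed to compounds with 0.5 nM R1881 (final) for 16 hr at 37C, 0% CO2; viability then read as live-cell protease fluorescence (CellTiter-Fluor, 30 min) in the same wells.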

[2] = target: Estrogen receptor (Homo sapiens) (UniProt P03372); experiment: qHTS assay to identify small molecule antagonists of the estrogen receptor alpha (ER-alpha) signaling pathway using the BG1 cell line in the presence of 0.1 nM 17-beta-estradiol (AID 1259244); also: nearly all actives have a fitted effect of over 50% in size
Chain of Estrogen receptor (Homo sapiens) (P03372 whole entry, looked up): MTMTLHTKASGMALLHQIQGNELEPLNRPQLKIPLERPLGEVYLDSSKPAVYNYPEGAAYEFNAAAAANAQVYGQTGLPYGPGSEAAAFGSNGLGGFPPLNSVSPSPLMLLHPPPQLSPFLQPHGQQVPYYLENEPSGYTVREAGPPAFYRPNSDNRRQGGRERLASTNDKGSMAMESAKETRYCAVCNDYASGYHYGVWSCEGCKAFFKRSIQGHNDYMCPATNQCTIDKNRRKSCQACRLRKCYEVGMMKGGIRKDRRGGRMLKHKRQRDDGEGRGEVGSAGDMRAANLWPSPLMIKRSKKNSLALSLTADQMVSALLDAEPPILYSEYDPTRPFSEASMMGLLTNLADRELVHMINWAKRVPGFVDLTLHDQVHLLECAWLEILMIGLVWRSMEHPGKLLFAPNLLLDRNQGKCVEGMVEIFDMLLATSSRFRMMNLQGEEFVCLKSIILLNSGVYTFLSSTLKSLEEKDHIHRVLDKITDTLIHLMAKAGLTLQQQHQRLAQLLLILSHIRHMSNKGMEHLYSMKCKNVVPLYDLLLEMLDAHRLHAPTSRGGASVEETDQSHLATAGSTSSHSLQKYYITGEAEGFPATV
Summary of the method: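 VM7Luc4E2 cells (endogenous full-length ER-alpha, stable 4xERE-luciferase) were grown 5 days in phenol red-free medium with charcoal-stripped FBS, then exposed 22 h at 37C to compounds plus 0.1 nM (final) 17beta-estradiol; ONE-Glo luminescence read-out.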

[3] = qHTS assay to identify small molecule phospholipidosis (PLD) inducers (AID 1259344; active = well fitted curve in the direction sought with a large enough effect; an effect the other way counts as inactive or inconclusive)
Summary of the method: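 Fluorescent phospholipid staining (LipidTOX Red) measured by automated microscopy in fixed HepG2 cells after 24 h treatment; nuclei counterstained with Hoechst 33342; amiodarone as reference inducer.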

[4] = qHTS assay to identify small molecule HDAC inhibitors - cell viability counter screen (AID 1259365); also: series mostly up to about 92 µM; nearly all actives have a fitted effect of over 50% in size
Summary of the method: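 Wild-type HCT-116 cells were seeded at 1,500 per well, incubated overnight at 37 C, then exposed to compounds in DMSO for 2hr. Viability was read by CellTiter-Glo luminescence after 30min at room temperature.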

[5] = qHTS assay to identify small molecule agonists of the sonic hedgehog signaling (Shh) pathway - cell viability counter screen (AID 1259366); also: nearly all actives have a fitted effect of over 50% in size
Summary of the method: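 NIH/3T3-derived 3T3 Gli1-Luc cells (stable Gli1-responsive firefly luciferase reporter) were seeded, rested 4 hr at 37 C/5% CO2, then exposed to compounds in DMSO for 24 hr; viability was read by CellTiter-Fluor fluorescence in the same wells.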

[6] = qHTS assay to identify small molecule agonists of the sonic hedgehog signaling (Shh) pathway (AID 1259368; calls by dose curve; also: series mostly up to about 92 µM; nearly all actives have a fitted effect of over 15% in size)
Summary of the method: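 NIH/3T3-derived 3T3Gli1-Luc cells carrying a stably integrated Gli1 response element–firefly luciferase reporter were plated, left 4 hr at 37 C, then given compounds in DMSO for 24 hr. Luminescence was read 30 min after adding luciferase reagent.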

[7] = qHTS assay to identify small molecule antagonists of the sonic hedgehog signaling (Shh) pathway (AID 1259369; calls by dose curve; also: nearly all actives have a fitted effect of over 45% in size; also: potency is read from the fitted curve at half-maximal effect)
Summary of the method: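 NIH/3T3-derived 3T3Gli1-Luc cells with stably integrated Gli1-Luc reporter were preincubated 4hr at 37 C, then given compounds in DMSO plus Shh conditioned medium and incubated 24hr. Firefly luciferase luminescence read after 30min reagent at room temperature.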

[8] = target: Estrogen receptor beta (Homo sapiens) (UniProt Q92731); experiment: qHTS assay to identify small molecule agonists of the estrogen receptor beta (ER-beta) signaling pathway (AID 1259377; active = well fitted activation curve with a large enough effect in the signal ratio in the repeat runs, not every such curve was filed as active; the % refers to the signal ratio)
Chain of Estrogen receptor beta (Homo sapiens) (Q92731 whole entry, looked up): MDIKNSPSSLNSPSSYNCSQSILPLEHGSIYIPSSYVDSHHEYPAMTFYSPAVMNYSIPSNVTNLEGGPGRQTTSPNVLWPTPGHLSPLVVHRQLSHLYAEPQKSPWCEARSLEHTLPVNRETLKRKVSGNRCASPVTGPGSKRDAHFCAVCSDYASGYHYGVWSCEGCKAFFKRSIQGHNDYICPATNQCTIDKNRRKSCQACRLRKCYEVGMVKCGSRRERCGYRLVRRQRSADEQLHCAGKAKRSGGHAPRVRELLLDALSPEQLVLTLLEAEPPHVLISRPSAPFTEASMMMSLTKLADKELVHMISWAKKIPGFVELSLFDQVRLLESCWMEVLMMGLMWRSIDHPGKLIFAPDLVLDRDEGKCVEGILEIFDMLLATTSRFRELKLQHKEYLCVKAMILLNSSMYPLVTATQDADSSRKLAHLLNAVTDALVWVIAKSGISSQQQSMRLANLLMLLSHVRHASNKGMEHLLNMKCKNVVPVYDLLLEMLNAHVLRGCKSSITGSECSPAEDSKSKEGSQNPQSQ
Summary of the method: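 ER-beta-UAS-bla HEK293T (GripTite) cells carrying a UAS-driven beta-lactamase reporter, in medium with 2% charcoal-stripped FBS, were exposed to compounds for 16 hr at 37C; LiveBLAzer B/G FRET substrate was then added and fluorescence read after 2 hours at room temperature.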

[9] = target: Estrogen receptor beta (Homo sapiens) (UniProt Q92731); experiment: qHTS assay to identify small molecule antagonists of the estrogen receptor beta (ER-beta) signaling pathway (AID 1259378; active = well fitted inhibition curve with a large enough effect in the signal ratio in the repeat runs, not every such curve was filed as active; the % refers to the signal ratio)
Summary of the method: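 Antagonist mode: compounds added to beta-lactamase reporter HEK293T ER-beta-UAS cells stimulated with E2 (1nM final), 16 hr at 37C. LiveBLAzer B/G FRET substrate, 2 hours room temperature, fluorescence read-out.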

[10] = qHTS assay to identify small molecule agonists of the androgen receptor (AR) signaling pathway in the presence of an antagonist - cell viability counter screen (AID 1259379); also: series mostly up to about 92 µM; nearly all actives have a fitted effect of over 25% in size
Summary of the method: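 MDA-kb2 human breast carcinoma cells (stable MMTV-luciferase, AR/GR responsive) were seeded 3,000 cells/well, pre-incubated 5 hr at 37C without CO2, then given 3.0uM nilutamide and compounds at 15 concentrations for 16 hr. Viability was read by CellTiter-Fluor fluorescence.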

[11] = qHTS assay to identify small molecule agonists of the estrogen receptor beta (ER-beta) signaling pathway - cell viability counter screen (AID 1259380); also: nearly all actives have a fitted effect of over 30% in size
Summary of the method: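 ER-beta-UAS-bla HEK293T cells in medium with 2% charcoal-stripped FBS were preincubated 6 hr at 37C, dosed with compound in DMSO for 16 hr, then after the bla read, CellTiter-Glo was added for 30 min at room temperature; luminescence recorded.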

[12] = qHTS assay to identify small molecule antagonists of the estrogen receptor beta (ER-beta) signaling pathway - cell viability counter screen (AID 1259382); also: series mostly up to about 92 µM; nearly all actives have a fitted effect of over 55% in size
Summary of the method: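 ER-beta-UAS-bla HEK293T cells (2,000/well, 2% charcoal-stripped FBS) were pre-incubated 6 hr at 37C, then given compound plus 1nM final 17-beta-estradiol for 16 hr. Viability was read in the same wells by CellTiter-Glo luminescence after 30 min at room temperature.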

[13] = target: Estrogen receptor (Homo sapiens) (UniProt P03372); experiment: qHTS assay to identify small molecule agonists of the estrogen receptor alpha (ER-alpha) signaling pathway in the presence of an antagonist (AID 1259383; calls by dose curve; also: top concentration of the series differs between compounds; nearly all actives have a fitted effect of over 15% in size)
Summary of the method: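 VM7Luc4E2 cells (endogenous full-length ER-alpha, 4×ERE-luciferase) were precultured 5 days in phenol red-free medium with 10% charcoal-stripped FBS, given 10.0nM ICI-182,780 (final), then treated with compounds at 15 concentrations for 22hr at 37C; luminescence read with ONE-Glo.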

[14] = qHTS assay to identify small molecule agonists or antagonists of the thyroid stimulating hormone receptor (TSHR) signaling pathway - wild type cell line counter screen (AID 1259384; calls by dose curve)
Summary of the method: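 Counter screen in untransfected Hek293: compounds (15-point titration, triplicate) plus phosphodiesterase inhibitor Ro20-1724 added after 18 h plating; 30 min RT. Intracellular cAMP via competitive d2/cryptate immunoassay, 1 h incubation.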

[15] = target: Thyrotropin receptor (Homo sapiens) (UniProt P16473); experiment: qHTS assay to identify small molecule antagonists of the thyroid stimulating hormone receptor (TSHR) signaling pathway (AID 1259385; calls by dose curve; also: nearly all actives have a fitted effect of over 20% in size)
Chain of Thyrotropin receptor (Homo sapiens) (P16473 whole entry, looked up): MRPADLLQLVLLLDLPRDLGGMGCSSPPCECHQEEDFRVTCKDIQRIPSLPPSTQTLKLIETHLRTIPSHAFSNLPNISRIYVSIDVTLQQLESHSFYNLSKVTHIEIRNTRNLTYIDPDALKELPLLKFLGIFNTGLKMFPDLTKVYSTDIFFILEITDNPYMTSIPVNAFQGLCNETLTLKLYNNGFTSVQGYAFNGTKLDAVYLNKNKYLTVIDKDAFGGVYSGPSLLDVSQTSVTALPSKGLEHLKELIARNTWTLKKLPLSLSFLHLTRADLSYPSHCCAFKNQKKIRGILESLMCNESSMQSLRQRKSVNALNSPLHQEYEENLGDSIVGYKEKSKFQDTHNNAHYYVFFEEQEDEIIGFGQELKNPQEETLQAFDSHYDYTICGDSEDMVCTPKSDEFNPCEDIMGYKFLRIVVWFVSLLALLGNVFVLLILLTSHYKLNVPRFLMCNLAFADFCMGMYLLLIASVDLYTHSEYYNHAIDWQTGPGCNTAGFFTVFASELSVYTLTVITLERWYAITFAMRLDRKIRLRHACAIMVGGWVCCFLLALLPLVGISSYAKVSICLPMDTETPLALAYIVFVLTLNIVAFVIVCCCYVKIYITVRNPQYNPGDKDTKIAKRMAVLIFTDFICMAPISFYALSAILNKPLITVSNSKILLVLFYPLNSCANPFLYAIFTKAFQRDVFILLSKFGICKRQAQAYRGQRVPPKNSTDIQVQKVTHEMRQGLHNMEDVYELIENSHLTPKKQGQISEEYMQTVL
Summary of the method: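 Antagonist mode: compound-treated TSHR-expressing HEK293 cells were stimulated with 1.5 ng/mL TSH (final) in presence of Ro20-1724 for 30 min at RT. HTRF cAMP detection after 1 h; each compound tested at 15 concentrations, triplicate.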

[16] = qHTS assay to identify small molecule agonists of the estrogen receptor alpha (ER-alpha) signaling pathway in the presence of an antagonist - cell viability counter screen (AID 1259386); also: series mostly up to about 92 µM; nearly all actives have a fitted effect of over 30% in size
Summary of the method: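 VM7Luc4E2 cells (endogenous full-length ER-alpha, 4×ERE-luciferase) were held 5 days in phenol red-free medium with 10% charcoal-stripped FBS, plated, then given 10.0nM ICI-182,780 and compounds at 15 concentrations for 22hr at 37C; viability read by CellTiter-Fluor fluorescence.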

[17] = qHTS assay to identify small molecule HDAC inhibitors (AID 1259364); also: top concentration of the series differs between compounds; nearly all actives have a fitted effect of over 45% in size
Summary of the method: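 Wild-type HCT-116 cells were plated overnight, exposed to compounds for 2 h at 37 °C, then given HDAC-Glo class I/II luminogenic reagent for 30 min at room temperature before luminescence was read.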

[18] = qHTS assay to identify small molecule antagonists of the sonic hedgehog signaling (Shh) pathway - cell viability counter screen (AID 1259367); also: nearly all actives have a fitted effect of over 55% in size; also: potency is read from the fitted curve at half-maximal effect
Summary of the method: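 Using CellTiter-Fluor, viability of Gli1-Luc reporter 3T3 cells is read by fluorescence in the wells used for the Shh luciferase assay. Treatment lasts 23 hr with conditioned medium, then reagent 1 hr at 37C.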

[19] = target: Androgen receptor (Homo sapiens) (UniProt P10275); experiment: qHTS assay to identify small molecule antagonists of the androgen receptor (AR) signaling pathway using the MDA cell line in the presence of 0.5 nM R1881 (AID 1259243); also: nearly all actives have a fitted effect of over 50% in size
Chain of Androgen receptor (Homo sapiens) (P10275 whole entry, looked up): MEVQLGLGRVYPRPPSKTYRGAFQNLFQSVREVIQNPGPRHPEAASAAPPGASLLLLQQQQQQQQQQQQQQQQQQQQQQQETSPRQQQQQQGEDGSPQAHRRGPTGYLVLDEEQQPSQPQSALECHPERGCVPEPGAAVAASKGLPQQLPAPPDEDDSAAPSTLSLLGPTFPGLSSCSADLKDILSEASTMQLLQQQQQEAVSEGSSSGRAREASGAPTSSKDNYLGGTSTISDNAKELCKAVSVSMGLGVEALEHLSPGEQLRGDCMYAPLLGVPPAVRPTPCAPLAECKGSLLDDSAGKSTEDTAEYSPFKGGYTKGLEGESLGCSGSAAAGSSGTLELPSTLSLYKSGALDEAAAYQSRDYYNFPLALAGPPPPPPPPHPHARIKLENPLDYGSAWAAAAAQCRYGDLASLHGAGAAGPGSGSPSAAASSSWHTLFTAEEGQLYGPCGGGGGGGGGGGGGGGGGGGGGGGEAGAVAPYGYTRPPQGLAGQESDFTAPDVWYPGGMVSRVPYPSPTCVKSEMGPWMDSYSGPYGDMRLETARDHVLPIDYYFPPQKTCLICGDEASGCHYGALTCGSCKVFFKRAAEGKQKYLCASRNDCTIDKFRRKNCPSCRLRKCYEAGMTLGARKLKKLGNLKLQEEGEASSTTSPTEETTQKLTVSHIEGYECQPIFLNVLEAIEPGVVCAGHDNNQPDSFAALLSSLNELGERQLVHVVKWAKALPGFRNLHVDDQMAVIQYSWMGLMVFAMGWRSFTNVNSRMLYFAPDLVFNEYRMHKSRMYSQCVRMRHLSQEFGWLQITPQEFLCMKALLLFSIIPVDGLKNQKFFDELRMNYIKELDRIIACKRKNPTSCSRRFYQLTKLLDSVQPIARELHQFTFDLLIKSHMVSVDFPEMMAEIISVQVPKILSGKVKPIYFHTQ
Summary of the method: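 MDA-kb2 human breast carcinoma cells carrying an MMTV-luciferase reporter (AR- and GR-responsive) were plated, rested 5 hr at 37C, dosed with compounds, then stimulated with 0.5 nM R1881 (final) for 16 hr; luminescence was read after ONE-Glo.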

[20] = target: Androgen receptor (Homo sapiens) (UniProt P10275); experiment: qHTS assay to identify small molecule agonists of the androgen receptor (AR) signaling pathway in the presence of an antagonist (AID 1259381; calls by dose curve; also: nearly all actives have a fitted effect of over 15% in size)
Summary of the method: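 MDA-kb2 human breast carcinoma cells carrying an MMTV-luciferase reporter (AR- and GR-responsive) were treated with compounds at 15 concentrations plus 3.0uM final nilutamide for 16hr at 37C without CO2; luminescence was read after ONE-Glo addition.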

Measured: Potency

FC(F)(F)C(Cl)Br (stereo not given)
not listed: [17] | [18] | [19] | [20]
inactive: all other assays above

OC[C@@H](O)[C@@H](O[C@@H]1O[C@H](CO)[C@H](O)[C@H](O)[C@H]1O)[C@H](O)[C@@H](O)CO
not listed: [8] | [9] | [19] | [20]
inactive: all other assays above

CCCCCCCC/C=C\CCCCCCCC(=O)O
not listed: [13] | [18] | [19] | [20]
inactive: all other assays above

CC[C@]12CCCN3CCc4c(n(c5ccccc45)[C@@](O)(C(=O)OC)C1)[C@@H]32
not listed: [2] | [8] | [9] | [13] | [14] | [15]
inactive: all other assays above

COC(=O)C(C)Oc1ccc(Oc2ncc(C(F)(F)F)cc2Cl)cc1 (stereo not given)
inactive and 30.6 µM (active): [7]
not listed: [3] | [19] | [20]
inactive: all other assays above

C[C@]12C=CC(=O)C=C1CC[C@H]1[C@@H]3C[C@@H](O)[C@](O)(C(=O)CO)[C@@]3(C)C[C@H](O)[C@@]12F
not listed: [8] | [9] | [13] | [19] | [20]
inactive: all other assays above

Cc1ccc(/C(=C\CN2CCCC2)c2ccccn2)cc1
36.2 µM (active) and inactive: [18]
active: [7] 25.6 µM
not listed: [8] | [9] | [19] | [20]
inactive: all other assays above
